Reference: PubChem BioAssay
For part of these data: Entries with a potency or affinity are not part of this list. This is one part of the list. Calls of active or inactive are those of the source.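 How the source made its calls, unless noted: active means fluorescence ratio normalized to control raised more than 50% in primary screen plus both repeat runs; inactive means the rest.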

Experiments:
[1] = test system: TRPC4 beta (transient receptor potential cation channel C4), mouse; assay: activators of mouse TRPC4 channel, confirmation, cell-based, Fluo4 calcium, HEK293 TRPC4beta/mu-opioid, duplicates, 10 µM (AID 2426); details: Fluo4 calcium fluorescence, at 10 µM; hits give high values;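 on activation: percent rise of integrated ratio over buffer wells lacking compound which define 0%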
[2] = test system: transient receptor potential cation channel C4 beta (TRPC4), mouse; assay: activators of mouse TRPC4 channel, confirmation, cell-based, second round, Fluo4, HEK293 TRPC4beta/mu-opioid, 1 µM (AID 2461;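 active means primary screen active and over 50% activation in each of two duplicate runs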); details: Fluo4 calcium fluorescence, at 1 µM; hits give high values
[3] = test system: TRPC4 (transient receptor potential cation channel C4 beta), mouse; assay: positive allosteric modulators of mouse TRPC4, confirmation, cell-based, second round, Fluo-4, HEK293 TRPC4beta/mu-opioid, 1 µM (AID 2554;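 active means primary screen hit whose fluorescence ratio, in both repeats, exceeds the weak agonist control mean by 3 SD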); details: DAMGO EC20, Fluo-4 calcium flux, at 1 µM; hits give high values
[4] = test system: TRPC4 beta (transient receptor potential cation channel C4), mouse; assay: positive allosteric modulators of mouse TRPC4, confirmation, cell-based, Fluo-4, HEK293 TRPC4beta/mu-opioid (AID 2555;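 active means primary screen hit whose calcium fluorescence ratio, in both repeats, exceeds the weak agonist control mean by 3 SD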); details: DAMGO EC20, Fluo-4 calcium flux, at 10 µM; hits give high values
[5] = target: Short transient receptor potential channel 4 (Mus musculus) (UniProt Q9QUQ5); assay: inhibitors of mouse TRPC4 channel, confirmation, cell-based, Fluo4, HEK293 TRPC4beta/mu-opioid (AID 2636;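 active means calcium signal cut by more than 3 SD below the full-agonist control yet still positive, in both repeats and the earlier primary screen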); details: DAMGO, Fluo4 calcium flux, at 10 µM; hits give high values
[6] = target: Short transient receptor potential channel 4 (Mus musculus) (UniProt Q9QUQ5); assay: inhibitors of mouse TRPC4 channel, confirmation, cell-based, second round, Fluo4, HEK293 TRPC4beta/mu-opioid, 1 µM (AID 2637;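 active means calcium signal ratio cut to more than 3 SD under the fully stimulated control mean yet still positive, in both repeats and the primary screen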;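 on inhibition: percent of integrated ratio relative to wells lacking test compound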); details: Fluo4 calcium flux, DAMGO, at 1 µM; hits give high values
[7] = target: Short transient receptor potential channel 4 (Mus musculus) (UniProt Q9QUQ5); assay: TRPC4 positive allosteric modulators, dose response, cell-based, HEK293 TRPC4/mu-opioid, Fluo-4 calcium, EC20 DAMGO (AID 434941;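 active means earlier screen potentiator hit that boosts the TRPC4 ion channel at some dose, with a dose response; inactive means no potentiation, no dose response, or not a prior hit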;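 further: calcium entry triggered by an EC20 dose of DAMGO at the co-expressed mu-opioid receptor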)
[8] = target: Short transient receptor potential channel 6 (Mus musculus) (UniProt Q61143); assay: inhibition of mouse TRPC6 channel, confirmation, selectivity assay for TRPC4 inhibitor project, cell-based, HEK293, membrane potential dye, duplicate (AID 434948;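 active means active in primary screen and both duplicates, each dropping signal beyond three positive-control SD with fluorescence still positive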); details: HEK293 TRPC6, membrane potential dye fluorescence, at 10 µM, stimulated with maximal-effect acetylcholine; hits give high values
[9] = target: Short transient receptor potential channel 6 (Mus musculus) (UniProt Q61143); assay: activation of mouse TRPC6 channel, confirmation, selectivity assay for TRPC4 activator project, cell-based, HEK293, membrane potential dye, duplicate (AID 434950;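 active means membrane potential signal rise above negative control mean plus 3 SD in both duplicates, also active in the earlier TRPC4 screen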;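 further: 0% = buffer only wells and 100% = acetylcholine maximal-effect wells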); details: HEK293 TRPC6, membrane potential fluorescence, at 10 µM; hits give high values
[10] = target: Short transient receptor potential channel 6 (Mus musculus) (UniProt Q61143); assay: TRPC6 potentiation by TRPC4 potentiator hits, confirmation, selectivity assay for TRPC4 potentiator project, HEK293 cells, membrane potential dye, duplicate (AID 434952;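 active means compound raising the membrane signal above positive-control mean plus 3 SD in both repeats, and a primary screen hit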); details: HEK293 TRPC6, membrane potential dye fluorescence, at 10 µM, maximal acetylcholine added after compound; hits give high values
[11] = target: Short transient receptor potential channel 4 (Mus musculus) (UniProt Q9QUQ5); assay: calcium flux activators in TRPC4/5HT1a cells, counter-screen for TRPC4 activator project, cell-based, second counter screen, HEK293 TRPC4/5HT1a, Fluo-4 (AID 434977;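 active means calcium signal rise above buffer-control mean plus 5 SD in both duplicates, and also a hit in the primary screen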;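 on activation: plate controls were assay buffer for no effect and maximal serotonin response for full effect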); details: Fluo-4 calcium flux, at 10 µM; hits give high values
[12] = calcium flux inhibitors in TRPC4/5HT1a cells, confirmation, counter-screen for TRPC4 inhibitor project, cell-based, second counter screen, HEK293 TRPC4/5HT1a, Fluo-4 (AID 434978;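 active means primary screen active whose calcium signal fell more than 3 SD beyond the full-serotonin control mean in both duplicate plates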;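 on outcome: serotonin given first at submaximal then at maximal dose after compound preincubation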); details: Fluo-4 calcium flux, at 10 µM, serotonin added to trigger calcium flux; hits give high values
[13] = test system: TRPC4 (mouse), co-expressed with 5HT1a in HEK293; assay: calcium flux potentiators in TRPC4/5HT1a cells, confirmation, counter-screen for TRPC4 potentiator project, cell-based, second counter screen, HEK293 TRPC4/5HT1a, Fluo-4 (AID 434979;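 active means signal rise over 3 SD above mean of control wells given weak agonist, in both repeats and first screen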); details: Fluo-4 calcium flux, at 10 µM, serotonin added at its EC20 dose; hits give high values
[14] = calcium flux activation in mu-opioid HEK293 cells, confirmation, counter-screen for TRPC4 activator project, cell-based, HEK293 mu-opioid receptor line (AID 449723;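 active means hit in primary screen, with calcium signal over 5 SD above buffer well mean in both duplicates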;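 further: counter screen cells carry the mu-opioid receptor alone and lack TRPC4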); details: Fluo-4 calcium fluorescence, at 10 µM; hits give high values
[15] = calcium flux enhancement in mu-opioid HEK293 cells, confirmation, counter-screen for TRPC4 allosteric potentiator project, cell-based, HEK293 mu-opioid receptor line (AID 449724;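 active means calcium signal rise more than 3 SD above the low-dose agonist control mean, in both duplicate plates and the primary screen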); details: Fluo-4 calcium flux, at 10 µM, compound added before EC20 DAMGO stimulus; hits give high values
[16] = target: Short transient receptor potential channel 4 (Mus musculus) (UniProt Q9QUQ5); assay: mouse TRPC4 membrane potential modulation by TRPC6 hits, confirmation, selectivity assay for TRPC6 inhibitor project, cell-based, second specificity screen, HEK293 TRPC4/mu-opioid (AID 2776;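 active means compounds whose fluorescence signal differed from control wells by over 3 SD, either direction, in both duplicate plates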); details: HEK293 TRPC4/MOR, membrane potential dye fluorescence, at 10 µM, channel activated by saturating DAMGO dose; hits give high values
[17] = test system: transient receptor potential cation channel C4 (TRPC4), mouse; assay: mouse TRPC4 modulation by TRPC6 hits, confirmation, selectivity assay for TRPC6 inhibitor project, cell-based, HEK293 TRPC4/mu-opioid, membrane potential dye (AID 2777;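 active means rise or fall in signal beyond 3 SD of buffer-only wells in both replicate plates, either sign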;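 further: integrated kinetic ratio of fluorescence range over baseline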); details: membrane potential fluorescence, at 10 µM
[18] = nonspecific membrane potential effects, parental HEK293, confirmation, counter-screen for TRPC6 inhibitor project, cell-based, second counter screen (AID 2779;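 active means membrane potential signal moving either way by over 3 SD of the maximum-effect control, in both duplicate plates, meaning non-specific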); details: parental HEK293 membrane potential dye fluorescence; at 10 µM; maximal acetylcholine challenge after compound addition
[19] = membrane potential modulation in parental HEK293, confirmation, counter-screen for TRPC6 inhibitor project, cell-based (AID 2780;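 active means membrane potential signal shifting up or down by more than 3 SD of buffer-only wells, on both duplicate plates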); details: parental HEK293 membrane potential dye fluorescence; at 10 µM
[20] = target: Short transient receptor potential channel 6 (Mus musculus) (UniProt Q61143); assay: mouse TRPC6 channel inhibitors, confirmation, HEK293 cells, membrane potential dye, duplicate (AID 488960;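 active means fluorescence ratio falls more than 5 SD below the full-stimulation control mean, in both duplicate runs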); details: ACh-evoked depolarization, at 10 µM; hits give high values
[21] = target: Short transient receptor potential channel 6 (Mus musculus) (UniProt Q61143); assay: mouse TRPC6 channel activators, confirmation, HEK293 cells, membrane potential dye, duplicate (AID 488961;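 active means ratio signal rise beyond 5 SD above unstimulated control wells' mean, seen in both duplicate runs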); details: HEK293-TRPC6 membrane potential dye fluorescence, FDSS, at 10 µM; hits give high values

Sequence of Short transient receptor potential channel 6 (Mus musculus) (Q61143 whole entry, looked up): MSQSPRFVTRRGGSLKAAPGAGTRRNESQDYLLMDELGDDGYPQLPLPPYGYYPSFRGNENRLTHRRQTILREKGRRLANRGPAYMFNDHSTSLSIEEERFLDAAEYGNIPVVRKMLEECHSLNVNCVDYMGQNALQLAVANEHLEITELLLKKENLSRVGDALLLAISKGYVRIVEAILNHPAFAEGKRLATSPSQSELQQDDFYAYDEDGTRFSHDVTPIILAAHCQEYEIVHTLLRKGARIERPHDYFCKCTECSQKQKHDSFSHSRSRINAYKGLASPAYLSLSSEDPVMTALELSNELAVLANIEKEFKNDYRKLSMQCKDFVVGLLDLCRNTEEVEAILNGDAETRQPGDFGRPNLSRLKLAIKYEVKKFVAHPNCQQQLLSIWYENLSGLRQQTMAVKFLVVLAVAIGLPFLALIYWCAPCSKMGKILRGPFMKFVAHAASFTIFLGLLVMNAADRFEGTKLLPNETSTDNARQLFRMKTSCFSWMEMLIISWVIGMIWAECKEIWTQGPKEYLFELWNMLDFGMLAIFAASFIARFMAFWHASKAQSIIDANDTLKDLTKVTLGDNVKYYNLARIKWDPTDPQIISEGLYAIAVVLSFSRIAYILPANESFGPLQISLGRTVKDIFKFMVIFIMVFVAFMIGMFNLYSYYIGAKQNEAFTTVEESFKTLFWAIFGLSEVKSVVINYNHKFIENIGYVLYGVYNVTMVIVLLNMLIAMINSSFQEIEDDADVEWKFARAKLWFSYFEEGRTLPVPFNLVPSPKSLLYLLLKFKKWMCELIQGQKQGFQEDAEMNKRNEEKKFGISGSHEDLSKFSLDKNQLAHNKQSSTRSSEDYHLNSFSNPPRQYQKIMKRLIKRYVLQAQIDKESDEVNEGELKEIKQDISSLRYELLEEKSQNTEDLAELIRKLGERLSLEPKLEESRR
Sequence of Short transient receptor potential channel 4 (Mus musculus) (Q9QUQ5 whole entry, looked up): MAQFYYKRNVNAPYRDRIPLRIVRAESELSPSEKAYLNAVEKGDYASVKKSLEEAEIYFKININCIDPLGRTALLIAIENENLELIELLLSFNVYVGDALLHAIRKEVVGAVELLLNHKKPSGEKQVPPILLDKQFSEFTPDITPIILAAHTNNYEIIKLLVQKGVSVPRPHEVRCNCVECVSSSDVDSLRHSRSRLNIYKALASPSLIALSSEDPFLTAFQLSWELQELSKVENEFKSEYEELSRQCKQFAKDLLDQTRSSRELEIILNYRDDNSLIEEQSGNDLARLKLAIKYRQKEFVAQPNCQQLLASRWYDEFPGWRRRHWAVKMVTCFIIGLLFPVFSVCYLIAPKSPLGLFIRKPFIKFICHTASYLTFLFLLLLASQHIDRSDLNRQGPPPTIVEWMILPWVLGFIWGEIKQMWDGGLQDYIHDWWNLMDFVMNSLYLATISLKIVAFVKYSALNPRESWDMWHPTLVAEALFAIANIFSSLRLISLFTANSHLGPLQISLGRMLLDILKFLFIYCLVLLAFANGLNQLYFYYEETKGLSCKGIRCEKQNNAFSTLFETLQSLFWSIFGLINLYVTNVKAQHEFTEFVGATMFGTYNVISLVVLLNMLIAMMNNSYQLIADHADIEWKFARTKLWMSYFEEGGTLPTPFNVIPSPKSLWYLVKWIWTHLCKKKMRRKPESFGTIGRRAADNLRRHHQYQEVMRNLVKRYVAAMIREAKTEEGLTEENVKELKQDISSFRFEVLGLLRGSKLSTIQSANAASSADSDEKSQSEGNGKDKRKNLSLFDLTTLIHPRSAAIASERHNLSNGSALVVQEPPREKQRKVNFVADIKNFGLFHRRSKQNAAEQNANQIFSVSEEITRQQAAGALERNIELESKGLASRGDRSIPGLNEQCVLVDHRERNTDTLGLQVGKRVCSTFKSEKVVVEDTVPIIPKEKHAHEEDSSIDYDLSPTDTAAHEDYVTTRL

CC(=O)Nc1ccc(C2(c3ccc(NC(C)=O)cc3)C(=O)Nc3ccccc32)cc1
active: inhibition [5] 83% | inhibition [6] 61% | activation [9] 30%
inactive: outcome [1] | outcome [2] | outcome [3] | outcome [4] | outcome [7] | outcome [8] | outcome [10] | outcome [11] | outcome [12] | outcome [13] | outcome [14] | outcome [15]

OC(CNC1CCCc2ccccc21)COc1c(Cl)cccc1Cl (stereo unspecified)
active: activation [1] 86% | inhibition [6] 52% | activation [9] 101% | activation [11] 9.49% | inhibition [12] 35.9% | activation [14] 14.8%
inactive: outcome [2] | outcome [3] | outcome [4] | outcome [5] | outcome [7] | outcome [8] | outcome [10] | outcome [13] | outcome [15]

Cc1ccccc1OCC(O)Cn1c(=N)n(Cc2ccccc2)c2ccccc21 (stereo unspecified)
inactive: outcome [2] | outcome [3] | outcome [4] | outcome [6] | outcome [7] | outcome [10] | outcome [13] | outcome [15]
active: activation [1] 70% | inhibition [5] 84% | inhibition [8] 39.5% | activation [9] 52.5% | activation [11] 9.48% | inhibition [12] 38% | activation [14] 18.7%

CN(C)c1ccc(C2N(C)C(=O)c3ccccc3N2C)cc1 (stereo unspecified)
inactive: outcome [16] | outcome [17] | outcome [19] | outcome [20] | outcome [21]
active: signal change vs control [18] 262%
